Bead autofluor: counter-screen for toxin protease inhibitors: compound fluorescence. 360,000 compounds, 3.1% hits. compound autofluorescence counterscreen, microsphere flow cytometry; hits give high values. fluorescence intensity (concentration not given with the values). AID 624483; in the data active = fluorescence intensity above about 16000; inconclusive = no clear call, values can overlap the other calls
BoNT A protease: BoNT/A light chain protease inhibitors, primary screen, biochemical, flow cytometry, MLPCN library | Botulinum neurotoxin type A light chain protease (Clostridium botulinum A str. ATCC 3502) | multiplex microsphere protease substrate cleavage | inhibition, % at 10 µM | 360,000 compounds, 0.17% hits | AID 588499, 2011; also: plate controls were buffer without enzyme for full effect and enzyme alone for no effect
Anthrax LF prot: Bacillus anthracis LF protease inhibitors, primary screen, biochemical, multiplex microsphere, MLPCN library | multiplex microsphere protease cleavage assay | 360,000 compounds, 0.12% hits | inhibition, % at 10 µM | Lethal factor (Bacillus anthracis), P15917; also: plate controls were buffer without enzyme for full effect and enzyme alone for no effect
MazF activator: activators of E. coli MazEF toxin-antitoxin RNase, primary screen, biochemical, fluorescence, uHTS; 350,000 compounds, 0.32% hits; Endoribonuclease toxin MazF (Escherichia coli (strain K12)), P0AE70; FAM/BHQ RNA-DNA oligo cleavage fluorescence, 5 h; AID 504720, 2011; activation, % at 20 µM; in the data active = activation above about 50%
Target sequence (P0AE70 whole entry, looked up): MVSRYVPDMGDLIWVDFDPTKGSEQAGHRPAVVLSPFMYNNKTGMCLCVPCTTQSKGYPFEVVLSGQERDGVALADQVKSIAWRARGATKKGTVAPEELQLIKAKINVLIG
BoNT F protease: BoNT/F light chain protease inhibitors, primary screen, biochemical, flow cytometry, MLPCN library; Botulinum neurotoxin type F light chain protease (Clostridium botulinum); inhibition, % at 10 µM; 360,000 compounds, 0.22% hits; Multiplex microsphere protease cleavage assay; AID 588497, 2011; in the data active = inhibition above about 35%, passing the limit was not always enough; inconclusive = no clear call, values can overlap the other calls; also: plate controls were buffer without enzyme for full effect and enzyme alone for no effect
* marks the source's active call; other numbers are inactive results. Rows were chosen to be rich in hits. Some 3.7% of all compounds tested hit in one or more screens of this group. Rule as the data show it, unless noted: active = inhibition above about 30%; inconclusive = no clear call, values can overlap the other calls; inactive = below that.

Results for O=C1c2ccccc2C(=O)N1CCCc1nc(-c2ccccn2)no1 ?
Bead autofluor: 4378; BoNT A protease: 0.0; Anthrax LF prot: -2.6; MazF activator: 1.5; BoNT F protease: -6.6

What do the screens show for `CC(C)CCP(=O)(O)c1ccccc1`?
Bead autofluor: 22957*; BoNT A protease: 0.8; Anthrax LF prot: 2.4; MazF activator: -0.5; BoNT F protease: 3.3

How did CNc1ccc(/C=C(\C#N)C(=O)Nc2ccccn2)cc1[N+](=O)[O-] do in these assays?
Bead autofluor: 5365; BoNT A protease: 0.6; Anthrax LF prot: 32.6*; MazF activator: 140.6*; BoNT F protease: 37.5*

How did COc1ccc(NC(=O)c2cc(-c3ccc(OC)c(OC)c3)on2)cc1OC do in these assays?
Bead autofluor: 23014*; BoNT A protease: -1.4; Anthrax LF prot: -8.3; MazF activator: -1.3; BoNT F protease: -3.6

Results for COc1ccc(OC)c(CN2CCN(C(=O)c3cccc(S(=O)(=O)Nc4ccc(F)cc4)c3)CC2)c1 ?
Bead autofluor: 4087; BoNT A protease: -0.5; Anthrax LF prot: -1.7; MazF activator: -0.5; BoNT F protease: 1.8

How did COc1ccc(NC(=O)C[C@H]2C(=O)N(C3CCCCC3)C[C@@H]2CSC)cc1 do in these assays?
Bead autofluor: 3528; BoNT A protease: -0.8; Anthrax LF prot: -5.7; MazF activator: 8.5; BoNT F protease: -2.5

How did CCc1ccc(C(=O)NC2CCCCC2)s1 do in these assays?
Bead autofluor: 20340*; BoNT A protease: -2.6; Anthrax LF prot: -3.9; MazF activator: 4.0; BoNT F protease: -3.1

What do the screens show for `Cc1ccc([C@H]2C[C@@H](O)[C@H](n3cc(COC(=O)c4ccccc4)nn3)CN2C(=O)c2cccs2)cc1`?
Bead autofluor: 3414; BoNT A protease: 0.1; Anthrax LF prot: 0.9; MazF activator: 1.0; BoNT F protease: 4.4

Results for NC1=NC2OC(CO)C(O)C2O1 (stereo not given) ?
Bead autofluor: 3903; BoNT A protease: -0.4; Anthrax LF prot: -2.0; MazF activator: -0.8; BoNT F protease: -2.9

How did CN1/C(=C\C(=O)C[n+]2ccc3ccccc3c2)C(C)(C)c2ccccc21 do in these assays?
Bead autofluor: 8956; BoNT A protease: 11.3; Anthrax LF prot: 3.2; MazF activator: 3.3; BoNT F protease: -2.9

How did COc1cc(/C=N/N2CCN(Cc3ccc(Cl)cc3)CC2)ccc1OC(C)=O do in these assays?
Bead autofluor: 3893; BoNT A protease: -0.5; Anthrax LF prot: -13.1; MazF activator: 4.2; BoNT F protease: inconclusive

What do the screens show for `O=C(NC1CCCCC1)NS(=O)(=O)c1ccc2c(c1)CCC2`?
Bead autofluor: 4198; BoNT A protease: -0.2; Anthrax LF prot: 1.4; MazF activator: 3.5; BoNT F protease: -1.6

Results for Clc1ccccc1-c1nc(-c2ccccc2)n[nH]1 ?
Bead autofluor: 24108*; BoNT A protease: -0.6; Anthrax LF prot: -1.3; MazF activator: -2.3; BoNT F protease: -1.1

How did COc1ccccc1Oc1cc(F)nc(N)n1 do in these assays?
Bead autofluor: 17544*; BoNT A protease: inconclusive; Anthrax LF prot: -9.9; MazF activator: -0.9; BoNT F protease: 13.0

What do the screens show for `Cc1ccnc(N2CCC(C(=O)NNC(=O)c3ccncc3)CC2)n1`?
Bead autofluor: 3222; BoNT A protease: -0.4; Anthrax LF prot: -5.0; MazF activator: 7.5; BoNT F protease: -4.0

Results for O=C(O)CCC(=O)OCC1CCCCC1 ?
Bead autofluor: 19321*; BoNT A protease: inconclusive; Anthrax LF prot: -0.2; MazF activator: -1.7; BoNT F protease: 1.6

What do the screens show for `CCC1CCCCN1CCNS(=O)(=O)c1ccc2c(c1)oc(=O)n2C` (stereo not given)?
Bead autofluor: 6911; BoNT A protease: -0.6; Anthrax LF prot: -2.2; MazF activator: 10.1; BoNT F protease: -1.0

Results for Cc1cccc(CCNC(=O)C2CCN(S(=O)(=O)c3cccc4cccnc34)CC2)c1 ?
Bead autofluor: 4711; BoNT A protease: -0.7; Anthrax LF prot: 0.5; MazF activator: -3.5; BoNT F protease: -0.8

Results for COc1ccc(Nc2nc(OC)nc(N3CCN(c4ccc(OC)cc4)CC3)n2)cc1 ?
Bead autofluor: 12487; BoNT A protease: -3.7; Anthrax LF prot: -3.5; MazF activator: 9.4; BoNT F protease: -11.6

Results for O=C(c1ccc(Cl)cc1)N1CCC2(CC1)OCCO2 ?
Bead autofluor: 3627; BoNT A protease: -1.2; Anthrax LF prot: 3.7; MazF activator: 6.1; BoNT F protease: 24.3

What do the screens show for `COc1ccc(NC(=O)c2sc3nc(Cc4ccccc4)cc(C(F)(F)F)c3c2N)cc1OC`?
Bead autofluor: 2000; BoNT A protease: 1.5; Anthrax LF prot: 2.1; MazF activator: -12.4; BoNT F protease: -6.8

Results for N#Cc1c(N)nc(N2CCCC2)c(C#N)c1-c1ccc(Cl)cc1 ?
Bead autofluor: 9535; BoNT A protease: -0.6; Anthrax LF prot: -5.9; MazF activator: 66.4*; BoNT F protease: -6.5

Results for O=C1N=C(N2CCCCC2)S/C1=C\c1ccncc1 ?
Bead autofluor: 6205; BoNT A protease: -0.6; Anthrax LF prot: -3.1; MazF activator: 3.8; BoNT F protease: -1.4

What do the screens show for `COC(=O)C1=CN(C)C=C(C(=O)OC)C1c1ccc(O)c(OC)c1`?
Bead autofluor: 23196*; BoNT A protease: inconclusive; Anthrax LF prot: -5.7; MazF activator: 1.0; BoNT F protease: -6.3

How did O=C(c1ccc(Cl)c(S(=O)(=O)NCc2ccccc2)c1)N1CCN(c2ccccn2)CC1 do in these assays?
Bead autofluor: 18872*; BoNT A protease: 1.8; Anthrax LF prot: 0.5; MazF activator: -1.5; BoNT F protease: 0.2

What do the screens show for `COc1cc(Br)cc2cc(C(=O)NCC3CCCO3)c(=O)oc12` (stereo not given)?
Bead autofluor: 22610*; BoNT A protease: inconclusive; Anthrax LF prot: -1.1; MazF activator: 10.2; BoNT F protease: -2.6

What do the screens show for `COc1ccc(NC(=O)c2c(C(F)(F)F)nn(C)c2SCc2ccccc2Cl)cc1`?
Bead autofluor: 19414*; BoNT A protease: 1.5; Anthrax LF prot: 1.3; MazF activator: 4.6; BoNT F protease: -0.8

What do the screens show for `CC1OC(CCc2cccc(Cl)c2)Cc2[nH]c(=S)[nH]c(=O)c21` (stereo not given)?
Bead autofluor: 4462; BoNT A protease: 0.8; Anthrax LF prot: 0.5; BoNT F protease: 1.7

What do the screens show for `O=C(NCc1ccccc1)C1C2C=CC3(CN(Cc4cccnc4)C(=O)C13)O2` (stereo not given)?
Bead autofluor: 19359*; BoNT A protease: 1.6; Anthrax LF prot: -1.8; MazF activator: 0.4; BoNT F protease: 0.9

How did O=C(c1cccs1)N1CCN(CCCc2ccccc2)CC1 do in these assays?
Bead autofluor: 21596*; BoNT A protease: -2.4; Anthrax LF prot: -1.8; MazF activator: -4.5; BoNT F protease: -3.8

How did Cc1ccc(C2C(C#N)=C(N)SC(N)=C2C#N)c(C)c1 do in these assays?
Bead autofluor: 7929; BoNT A protease: 40.0*; Anthrax LF prot: 27.8; MazF activator: -404.2; BoNT F protease: 71.0*

Compound activity from PubChem.
